From PubChem BioAssay AID435003 (Sanford-Burnham Center for Chemical Genomics, 2010)
Hit rate of the full screen: of about 330,000 compounds, about 1,700 (0.52%) were called active. The sample as a whole holds a higher share of actives than the screen did. Values without a mark were called inactive. Cut-off read from the data, not from the text of the source: active = inhibition above about 50%; inactive = the rest.

Assay: inhibitors of induced NF-kB luciferase reporter, primary screen, TCR NF-kB activation inhibitor project, cell-based, luminescence, uHTS (AID 435003)
Settings: Jurkat, PMA/ionomycin-induced NF-kB luciferase reporter, at 4 µM, stronger effect = higher value

| SMILES | inhibition |
| --- | --- |
| COc1ccc2[nH]c3nc(SCC(=O)NC4CC4)nnc3c2c1 | -17.7% |
| Cc1ccc(-c2cc(=O)c3ccc(F)cc3[nH]2)cc1 | 14.5% |
| Cc1cccc(C)c1NC(=O)CNC(=O)C1CCCC1 | -3.97% |
| O=C(NCc1ccc2c(c1)OCO2)c1cc(F)c(F)cc1Cl | -12% |
| Brc1ccc2ncnc(NCc3cccnc3)c2c1 | 28.6% |
| O=C(CCC1CCN(C(=O)c2cccc(Cl)c2F)CC1)Nc1ccccc1 | 2.28% |
| O=C(NNC(=O)C1CCCC1)c1ccc(F)cc1 | -13.7% |
| CC(=O)Nc1nonc1-c1nc2ccccc2n1Cc1ccccn1 | -4.81% |
| Cc1ccc(C)c(OCC(=O)NNC(=O)C2CCC2)c1 | 0.404% |
| O=[N+]([O-])/C=C1\CCCCCN1 | -12.2% |
| CC(=O)c1cc(-c2ccccc2)[nH]c1N1CCCC1 | 8.23% |
| CCCC(C(=O)NC1CCCC1)N(C(=O)Cn1nnc(-c2ccc(C)o2)n1)c1cccc(O)c1 (stereo not given) | 7.15% |
| CCCOC(=O)c1[nH]c2c(c1C)C(=O)CC(c1cccs1)C2 (stereo not given) | 60.8% (active) |
| COc1ccccc1-n1nnnc1S(=O)(=O)Cc1ccc(Cl)cc1 | 55.8% (active) |
| O=C(CN1C(=O)c2ccccc2S1(=O)=O)N1CCc2ccccc21 | 72.7% (active) |
| CC1CCN(c2ccc(C(=O)NCc3ccc4c(c3)OCO4)cc2[N+](=O)[O-])CC1 | -1.58% |
| COc1cc(/C=C/C(=O)Nc2ccc(OC)c(S(=O)(=O)N3CCOCC3)c2)ccc1OCC#N | 6.61% |
| CN(c1ccccc1)S(=O)(=O)c1ccc(Cl)c(C(=O)OCC(=O)NCc2ccco2)c1 | -10.7% |
| COc1ccc(C)cc1NC(=O)C(OC(=O)c1cccc(S(=O)(=O)N(C)c2ccccc2)c1)c1ccccc1 (stereo not given) | 10.1% |
| COc1ccccc1N1CCN(C(=O)c2cc(=O)c3cc(C)ccc3o2)CC1 | 19.9% |
| C[C@H](NC(=O)c1ccccc1Cl)C(=O)OCCOc1cccc(Cl)c1 | -1.51% |
| O=C(NCc1ccccc1)C(=O)NCC1OCCN1S(=O)(=O)c1ccc(Br)cc1 (stereo not given) | 13.9% |
| CC(C)CC(=O)Nc1nnc(S(=O)(=O)N(C)c2ccc(Cl)cc2)s1 | 1.22% |
| CCN1CCN(c2ccc(NC(=O)c3cnccn3)cc2)CC1 | -79.3% |
| COc1ccccc1C(=O)Nc1ccc(OCc2nnc3c4ccccc4c(C)nn23)cc1 | 15.2% |
| COC(=O)c1ccc(NC(=O)c2cc3c(CO)cnc(C)c3oc2=Nc2cccc(C(N)=O)c2)cc1 | -7.55% |
| Cc1c(NC(=O)Nc2ccccc2Cl)sc(=S)n1C | 10.9% |
| CCCNC(=O)OC[C@H]1O[C@H](CCO/N=C/[C@@H](NS(=O)(=O)c2ccc(C)cc2)[C@H](C)/C=C/CC(=O)OC)C=C[C@@H]1Oc1ccc(OC)cc1 | 8.93% |

| SMILES | inhibition |
| --- | --- |
| O=C(Nc1cccc(S(=O)(=O)N2CCCCC2)c1)c1cncc(Br)c1 | -9.4% |
| Cc1noc(C)c1C(=O)N(CC(=O)NC1CCCC1)Cc1ccccc1F | -8.54% |
| O=C(NC(=O)c1ccc(Cl)c(Cl)c1)OC1CCS(=O)(=O)C1 (stereo not given) | 2.78% |
| Cc1c(NS(=O)(=O)c2cc(C(=O)NCCc3ccc(F)cc3)cc(Cl)c2Cl)c(=O)n(-c2ccccc2)n1C | 13.5% |
| Cc1ccc(-n2ncc3c2CC(C)(C)CC3NC(=O)Cc2c(C)noc2C)cc1 (stereo not given) | 50.6% (active) |
| O=C1c2ccccc2C(Nc2ccc3c(c2)OCCO3)N1Cc1ccco1 (stereo not given) | 4.45% |
| Cc1cc(=O)oc2cc(OCC3CC(c4ccccc4Cl)=NO3)ccc12 (stereo not given) | 80.2% (active) |
| Cc1ccc2nc(-c3ccncc3)cc(C(=O)Nc3ccc(OC(F)F)cc3)c2c1 | 53.6% (active) |
| Cc1ccc(C)c(NS(=O)(=O)c2cc(Br)cnc2N)c1 | -1.35% |
| CC(=O)Nc1ccc(Nc2c3ccccc3nc3ccccc23)cc1 | 61.6% (active) |
| Cc1ccc(NC(=O)Cn2nnc(C(=O)NCc3ccco3)c2N)c(C)c1 | -3.15% |
| CC1(C(=O)O)CCC(C(=O)Nc2ccc(Cl)c(Cl)c2)C1(C)C (stereo not given) | -8.65% |
| CN=c1scc(-c2cc(OC)ccc2OC)n1/N=C/c1c(C)[nH]c2ccccc12 | -10.3% |
| CCC(C)n1[nH]c(=O)cc1N (stereo not given) | 6.5% |
| Cc1cc(Cl)ccc1NC(=S)N1CCC(C(N)=O)(N2CCCCC2)CC1 | 5.02% |
| Cc1cccc(Nc2nc(NCCO)nc(N3CCCC3)n2)c1 | 5.92% |
| Cc1ccc2nc(SC(C)C(=O)NCc3ccco3)[nH]c2c1 (stereo not given) | 7.59% |
| COc1cc(NS(=O)(=O)c2ccc(NC(=O)c3ccc([N+](=O)[O-])cc3)cc2)ncn1 | 14.9% |
| CC1=Nn2c(nnc2-c2ccccc2)SC1 | -7.08% |
| O=C(NC(C(=O)NCCN1CCOCC1)C12CC3CC(CC(C3)C1)C2)C1CCCCC1 (stereo not given) | -4.81% |
| COCCn1cnc2c1c(=O)n(Cc1ccc(Br)cc1)c(=O)n2Cc1ccccc1 | 11% |
| O=C(Nc1ccc(Br)cc1F)C1CC(=O)N(C2CCCCC2)C1 (stereo not given) | -3.7% |
| O=C(CSc1ncnc2c1oc1ccccc12)NC1CCCC1 | -16.7% |
| O=C(NCCC1CCCCN1S(=O)(=O)c1ccc(F)cc1)C(=O)NC1CC1 (stereo not given) | 2.56% |
| Cc1cccc(N(C)C(=O)c2cc3c(=O)[nH]c4ccc(C)cc4c3s2)c1 | 65.1% (active) |
| O=c1oc2ccccc2cc1-c1cn(-c2ccccc2)c(=S)[nH]1 | 85.2% (active) |
| C=CCn1c(SCc2c(C)noc2C)nc2sc3c(c2c1=O)CCC(C)C3 (stereo not given) | 69.9% (active) |
